Inconclusive results are not listed. Active and inactive are the calls of the source. Unless noted, calls follow the shape of the dose curve; as a rule, active = well fitted curve in the direction sought with a large enough effect; inconclusive = small, poorly fitted or top-dose-only effect, or another doubt; inactive = no such curve, though single readings can be large; an effect the other way counts as inactive or inconclusive.
Legend:
[1] = High Content Imaging Cell-Based qHTS for Inhibitors of the mTORC1 Signaling Pathway in MEF Cells (AID 2667); also: potency is read from the fitted curve at half-maximal effect
Procedure, shortened: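 WT MEFs (Tsc2-/-, p53-/- re-expressing Tsc2), in DMEM + 10% FBS, were treated with compound for 24 h at 37 C. Cells were then fixed and stained for phospho-rpS6 Ser235/236 with propidium iodide as cell count. Values are % positive cells, with thresholds set against rapamycin-treated cells.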

[2] = Cytometry Cell-Based qHTS for Inhibitors of the mTORC1 Signaling Pathway in MEF cells (AID 2668); also: potency is read from the fitted curve at half-maximal effect
Procedure, shortened: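 Read-out: phospho-rpS6 Ser235/236 immunofluorescence normalized to propidium iodide intensity, scored as % active cells against a rapamycin (7.5 nM) threshold. Cells: Tsc2-/-, p53-/- MEFs stably expressing WT Tsc2, compound-treated 24 hrs at 37 degree Celsius.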

[3] = target: Ubiquitin carboxyl-terminal hydrolase 2 (Homo sapiens) (UniProt O75604); assay: qHTS Validation Assay for Inhibitors of Ubiquitin-specific Protease USP2a Using CHOP2 as the Reporter (AID 463106)
Procedure, shortened: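 USP2 core (10 nM final) was preincubated with compound 30 min at RT in pH 8.0 Tris/CaCl2/beta-ME/CHAPS buffer. Ub-CHOP2 and reporter substrate (25 nM final each) were then added, with fluorescence (Ex 485/Em 531) read after 60 min. Data were normalized to NEM full inhibition and fitted to concentration-response curves.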

[4] = target: DNA polymerase III PolC-type (Bacillus subtilis (strain 168)) (UniProt P13267); assay: qHTS Validation Assay for the Inhibitors of DNA Replication in Gram-Positive Bacteria (AID 485295); also: potency is read from the fitted curve at half-maximal effect
Procedure, shortened: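 PicoGreen fluorescence (ex 480–485/em 535–540 nm) reports dsDNA synthesized on ssM13Gori template with dNTPs/NTPs. Enzyme: holoenzyme rebuilt from purified PolC, beta subunit, SSB and primase. Compound preincubated before substrate addition; RT throughout.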

[5] = target: Tumor susceptibility gene 101 protein (Homo sapiens) (UniProt Q99816); assay: qHTS Validation Assay for Iinhibitors of HIV-1 Budding by Blocking the Interaction of PTAP/TSG101 (AID 485342; calls by dose curve)
Procedure, shortened: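 FP read-out: FITC-PTAP peptide, 50 nM final, binding Tsg101 binding domain, 10 uM final; 20 min r.t.; 10 mM HEPES pH 7.5, 0.15 M NaCl, 0.01% Tween 20, 3 mM EDTA, 0.1 mM TCEP.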

[6] = Cytometric Cell-Based qHTS for Inhibitors of the mTORC1 Signaling Pathway in MEF (Tsc2-/-, p53-/-) Cells (AID 2660);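 also: percent of cells above a phospho-rpS6 to PI ratio cutoff in each well; series mostly up to about 38 µM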
Procedure, shortened: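 Immunofluorescence qHTS of rpS6 Ser235/236 phosphorylation: MEFs (Tsc2-/-, p53-/-) treated 24 h, 37 C, in DMEM + 10% FBS. Alexa-488 signal normalized to PI count, referenced to rapamycin (7.5 nM) and DMSO; PI cell number recorded for viability.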

[7] = qHTS Validation Assay to Find Inhibitors of Chronic Active B-Cell Receptor Signaling (AID 485345; active = well fitted curve in the direction sought with a large enough effect in the main read-out, with a control signal flat, not every such curve was filed as active)
Procedure, shortened: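 TMD8 ABC-DLBCL cells stably carrying doxycycline-inducible IkappaBalpha–green luciferase fusion plus unfused red luciferase; compounds 46 uM to 3 nM, 4 h at 37C with doxycycline. Corrected green/red luminescence ratio normalized to 10 uM MG-132 and basal cell wells; curves fitted.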

[8] = Validation screen for small molecules that induce DNA re-replication in MCF 10A normal breast cells (AID 463097); also: nearly all actives have a fitted effect of over 60% in size
Procedure, shortened: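 250 MCF 10A cells/well; compound pin-transferred; 48 hr, 37 C, 5% CO2; Hoechst 40 min; imaged 405/500-530 nm. Hits = more high-intensity nuclei.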

[9] = High Content Imaging Cell-Based qHTS for Inhibitors of the mTORC1 Signaling Pathway in MEF (Tsc2-/-, p53-/-) Cells (AID 2666);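 also: percent of cells scored positive for phospho-rpS6 Ser235/236 immunostaining by imaging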; also: potency is read from the fitted curve at half-maximal effect
Procedure, shortened: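 Phospho-rpS6 (Ser235/236) immunofluorescence, normalized and scored as % positive cells using rapamycin and DMSO controls, was read in empty-vector Tsc2-/-, p53-/- MEFs after 24 h compound exposure at 37 C; propidium iodide counted cells.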

Measured: Potency

Tumor susceptibility gene 101 protein (Homo sapiens), sequence (Q99816 whole entry, looked up, the tested form may be a part): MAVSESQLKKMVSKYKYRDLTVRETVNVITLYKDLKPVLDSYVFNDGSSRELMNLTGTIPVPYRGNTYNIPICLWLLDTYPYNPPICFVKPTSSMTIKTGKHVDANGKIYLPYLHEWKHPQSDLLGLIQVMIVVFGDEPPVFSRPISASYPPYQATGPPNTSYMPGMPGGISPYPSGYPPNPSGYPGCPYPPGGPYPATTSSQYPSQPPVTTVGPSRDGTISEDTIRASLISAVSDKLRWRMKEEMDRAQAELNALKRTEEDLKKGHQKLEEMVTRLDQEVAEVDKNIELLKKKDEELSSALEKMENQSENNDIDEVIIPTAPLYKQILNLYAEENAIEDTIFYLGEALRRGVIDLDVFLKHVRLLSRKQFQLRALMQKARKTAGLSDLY
DNA polymerase III PolC-type (Bacillus subtilis (strain 168)), sequence (P13267 whole entry, looked up): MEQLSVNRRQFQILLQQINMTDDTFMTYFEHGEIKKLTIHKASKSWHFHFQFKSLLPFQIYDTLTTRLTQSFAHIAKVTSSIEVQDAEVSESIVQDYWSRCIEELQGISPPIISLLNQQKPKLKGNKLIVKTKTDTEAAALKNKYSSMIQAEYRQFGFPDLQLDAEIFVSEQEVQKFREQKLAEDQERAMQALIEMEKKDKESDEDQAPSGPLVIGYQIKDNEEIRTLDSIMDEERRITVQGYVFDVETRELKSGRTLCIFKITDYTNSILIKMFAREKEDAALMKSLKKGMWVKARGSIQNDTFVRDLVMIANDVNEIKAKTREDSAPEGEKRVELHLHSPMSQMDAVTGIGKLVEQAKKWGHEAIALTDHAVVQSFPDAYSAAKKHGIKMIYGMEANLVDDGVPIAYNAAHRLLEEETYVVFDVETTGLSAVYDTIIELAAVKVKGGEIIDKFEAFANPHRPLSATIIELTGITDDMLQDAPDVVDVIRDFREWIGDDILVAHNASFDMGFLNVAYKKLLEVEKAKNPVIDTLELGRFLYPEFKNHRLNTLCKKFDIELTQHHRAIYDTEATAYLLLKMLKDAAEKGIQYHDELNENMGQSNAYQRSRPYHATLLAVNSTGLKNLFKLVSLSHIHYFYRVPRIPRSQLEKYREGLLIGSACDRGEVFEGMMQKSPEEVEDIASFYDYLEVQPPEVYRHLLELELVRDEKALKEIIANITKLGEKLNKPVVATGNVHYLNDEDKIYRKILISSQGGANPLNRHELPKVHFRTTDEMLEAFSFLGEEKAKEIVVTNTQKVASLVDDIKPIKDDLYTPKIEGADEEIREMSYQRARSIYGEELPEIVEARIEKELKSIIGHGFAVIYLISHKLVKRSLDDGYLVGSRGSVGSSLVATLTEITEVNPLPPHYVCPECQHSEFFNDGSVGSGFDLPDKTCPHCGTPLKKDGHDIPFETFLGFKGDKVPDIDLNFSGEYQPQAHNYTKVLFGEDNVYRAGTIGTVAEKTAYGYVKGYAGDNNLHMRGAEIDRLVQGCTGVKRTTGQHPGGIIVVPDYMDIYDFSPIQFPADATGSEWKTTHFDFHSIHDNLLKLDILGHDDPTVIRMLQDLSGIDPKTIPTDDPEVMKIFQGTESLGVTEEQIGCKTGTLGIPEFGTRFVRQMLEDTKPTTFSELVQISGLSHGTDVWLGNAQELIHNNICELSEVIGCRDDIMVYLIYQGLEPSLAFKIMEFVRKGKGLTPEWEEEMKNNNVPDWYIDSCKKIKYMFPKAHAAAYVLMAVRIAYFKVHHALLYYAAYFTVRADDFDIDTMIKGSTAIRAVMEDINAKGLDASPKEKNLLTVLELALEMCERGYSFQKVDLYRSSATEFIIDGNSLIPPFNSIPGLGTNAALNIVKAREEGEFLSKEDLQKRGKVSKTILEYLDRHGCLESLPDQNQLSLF
Ubiquitin carboxyl-terminal hydrolase 2 (Homo sapiens), sequence (O75604 whole entry, looked up): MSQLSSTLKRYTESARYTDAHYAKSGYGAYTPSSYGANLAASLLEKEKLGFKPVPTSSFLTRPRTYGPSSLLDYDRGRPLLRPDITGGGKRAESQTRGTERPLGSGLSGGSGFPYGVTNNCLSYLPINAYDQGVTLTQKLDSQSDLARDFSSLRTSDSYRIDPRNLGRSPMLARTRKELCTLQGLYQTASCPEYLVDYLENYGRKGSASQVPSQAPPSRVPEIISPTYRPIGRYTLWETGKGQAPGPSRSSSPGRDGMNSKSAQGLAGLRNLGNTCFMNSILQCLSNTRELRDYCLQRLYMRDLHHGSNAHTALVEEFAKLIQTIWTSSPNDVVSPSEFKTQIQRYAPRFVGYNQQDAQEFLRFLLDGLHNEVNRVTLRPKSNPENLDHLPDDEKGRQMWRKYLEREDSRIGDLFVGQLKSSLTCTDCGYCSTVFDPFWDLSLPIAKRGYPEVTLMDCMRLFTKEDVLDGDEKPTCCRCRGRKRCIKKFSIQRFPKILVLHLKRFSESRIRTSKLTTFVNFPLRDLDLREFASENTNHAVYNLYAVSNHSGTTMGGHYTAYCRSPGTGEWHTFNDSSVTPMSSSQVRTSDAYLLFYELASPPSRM

CCCCCCCC/C=C\CCCCCCCC(=O)NCCc1ccc(O)c(O)c1
active: [1] 5.21 µM | [2] 3.69 µM | [4] 18.9 µM
inactive: [3] | [5]

O=S(=O)(c1cccc2c(Cl)cccc12)N1CCCNCC1
not listed: [8] | [9]
inactive: all other assays above

O=C(O)C1CN(CCCP(=O)(O)O)CCN1 (stereo not drawn)
not listed: [9]
inactive: all other assays above

CC(C)NC[C@H](O)COc1ccc(CC(N)=O)cc1
not listed: [6]
inactive: all other assays above

CNCCc1cnc(CCC(c2ccccc2)c2ccccc2)[nH]1
active: [2] 11.7 µM
inactive: [3] | [4] | [5]

COc1cc(CC(=O)O)ccc1O
not listed: [9]
inactive: all other assays above

CN1Cc2sccc2C(c2ccc(O)c(O)c2)C1 (stereo not drawn)
not listed: [8] | [9]
inactive: all other assays above

N[C@@H](Cc1c[nH]c2ccccc12)C(=O)O
not listed: [9]
inactive: all other assays above

N#Cc1cc([N+](=O)[O-])c2sc(C(N)=O)[n+]([O-])c2c1
inactive: [1] | [3] | [4] | [5]
active: [9] 18.5 µM

Cc1nc(N=Nc2ccc(C(=O)O)cc2)c(COP(=O)(O)O)c(C=O)c1O
not listed: [9]
inactive: all other assays above

COC(=O)[C@H](NC(=O)c1cc(-c2ccccc2)nc2ccccc12)c1ccccc1
not listed: [6] | [7]
inactive: all other assays above

CN(C)S(=O)(=O)c1ccc2c(c1)/C(=C/c1cc3c([nH]1)CCCC3)C(=O)N2
inactive: [9] | [1] | [3] | [4] | [5]

N=C(N)c1ccc(N)cc1
not listed: [9]
inactive: all other assays above
